According to PubChem BioAssay (NCATS):
Results filed as inconclusive are left out. Entries that show only a call come without a potency. Activity calls are given as the source filed them. The call rests on the fitted dose curve; in most records, active means well fitted inhibition curve with a large enough effect; inconclusive means small, poorly fitted or top-dose-only effect; inactive means flat fitted curve, though single readings scatter.

biological target: Ubiquitin carboxyl-terminal hydrolase 1 (Homo sapiens) (UniProt O94782); experiment: Inhibitors of USP1/UAF1: Pilot qHTS (AID 504865); details: purified USP1/UAF1, Ub-rhodamine cleavage fluorescence; series mostly up to 114 µM;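 further: rhodamine fluorescence freed from ubiquitin-rhodamine substrate followed over time; top concentration of the series differs between compounds; nearly all actives have a fitted effect of over 35% in size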
Procedure, shortened: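 Enzyme-free wells gave the negative control, while test wells held 1nM USP1/UAF1 preincubated with compound for 15 min at room temperature. Ub-Rho at 150nM final started the reaction, and fluorescence at 480/540 nm was recorded kinetically.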

Chain of Ubiquitin carboxyl-terminal hydrolase 1 (Homo sapiens) (O94782 whole entry, looked up): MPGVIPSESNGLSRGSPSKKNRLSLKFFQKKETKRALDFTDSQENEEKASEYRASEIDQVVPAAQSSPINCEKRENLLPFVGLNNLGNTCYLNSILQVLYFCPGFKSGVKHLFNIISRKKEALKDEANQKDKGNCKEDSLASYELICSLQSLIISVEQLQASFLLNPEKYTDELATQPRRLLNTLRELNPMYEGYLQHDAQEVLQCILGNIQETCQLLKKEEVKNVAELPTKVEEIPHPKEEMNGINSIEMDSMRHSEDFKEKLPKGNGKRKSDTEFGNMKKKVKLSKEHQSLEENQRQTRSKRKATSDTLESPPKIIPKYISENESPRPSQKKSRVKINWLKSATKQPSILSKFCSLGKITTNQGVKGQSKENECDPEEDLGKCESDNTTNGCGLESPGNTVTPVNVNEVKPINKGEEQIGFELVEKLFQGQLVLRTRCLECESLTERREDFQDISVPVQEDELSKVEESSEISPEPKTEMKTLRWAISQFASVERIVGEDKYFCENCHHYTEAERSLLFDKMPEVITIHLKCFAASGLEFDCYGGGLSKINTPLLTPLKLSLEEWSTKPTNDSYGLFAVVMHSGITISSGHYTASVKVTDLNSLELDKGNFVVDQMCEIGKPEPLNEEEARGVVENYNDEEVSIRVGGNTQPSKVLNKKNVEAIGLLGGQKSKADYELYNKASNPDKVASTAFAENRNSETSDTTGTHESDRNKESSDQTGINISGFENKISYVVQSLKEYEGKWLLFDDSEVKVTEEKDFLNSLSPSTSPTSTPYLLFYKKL

Compound	Potency
Nc1ccc(N)cc1	inactive
C[N+](C)(C)CCOC(=O)C(O)(c1ccccc1)c1ccccc1	inactive
CC(C)(O)C(Cl)(Cl)Cl	inactive
CN1C[C@H](C(=O)N[C@]2(C)O[C@@]3(O)[C@@H]4CCCN4C(=O)[C@H](Cc4ccccc4)N3C2=O)C[C@@H]2c3cccc4[nH]cc(c34)C[C@H]21	inactive
CC[C@H]1CN2CCc3cc(OC)c(OC)cc3[C@@H]2C[C@@H]1C[C@H]1NCCc2cc(OC)c(OC)cc21	inactive
CN1C(=O)CN=C(c2ccccc2)c2cc([N+](=O)[O-])ccc21	inactive
